Assay [1] in a line: inhibitors of TNFa-induced NFkB p65 translocation, primary screen, imaging, HUVEC, MLSMR starter and 10KST1 sets (AID 438;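 active = inhibition above 20% together with a positive visual image hit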;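 note: compound added about 3h40 before a 20 min TNFalpha stimulation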;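 for inhibition: signal is the nuclear over cytoplasmic p65 intensity ratio per well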). The settings on record: HUVEC TNFa-induced p65 nuclear translocation; cell count: measured here: nuclei count (cytotoxicity indicator), at 2.08 µM; inhibition: at 2 µM, stronger effect = higher value, 0% TNFa-plus-vehicle, 100% no-TNFa wells.
Assay [2] is described as follows: reduction of polyQ htt aggregates in cells – imaging, exon1htt(103Q)mCFP cells, high-content imaging, primary screen (AID 483;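 active = visual image review flags a hit and inhibition of aggregation exceeds 20%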;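 note: compound exposure lasted 3 days before fixation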;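 for nuclei count: percent of the per-plate median nuclei count of sample wells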). The following applies: exon1htt(103Q)mCFP cell line, aggregate imaging, at 2 µM; inhibition of aggregation: stronger effect = higher value; nuclei count: measured here: cell count, toxicity.
Assay [3] can be described thus: endothelial E-selectin expression blockers – imaging, HUVEC, immunofluorescence, MLSMR starter and 10KST1 sets, primary screen (AID 487).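 For inhibition: signal is fraction of cell area covered by stained E-selectin grains.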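 For nuclei count: 100% = median nuclei count of all wells on the same plate.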 The following applies: HUVEC TNFalpha-induced E-selectin immunofluorescence imaging, at 2 µM; inhibition: stronger effect = higher value; nuclei count: measured here: cell number, toxicity.
The target in assay [4] is Voltage-gated potassium channel subunit beta-2 (Rattus norvegicus) (UniProt P62483). Nature of the assay: inhibitors of rat Kvbeta2 reductase activity – biochemical, NADPH fluorescence, primary screen (AID 622;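 active = fluorescence slope higher than the sample average by over 3 SD, cut at about -0.22 in these data, passing the limit was not always enough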;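 note: slope of raw intensity against log time taken from 70 to 1610 s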). The settings on record: recombinant KvBeta, 4-cyanobenzaldehyde reduction, at 10 µM, stronger effect = higher value.
Sequence of Voltage-gated potassium channel subunit beta-2 (Rattus norvegicus) (P62483 whole entry, looked up): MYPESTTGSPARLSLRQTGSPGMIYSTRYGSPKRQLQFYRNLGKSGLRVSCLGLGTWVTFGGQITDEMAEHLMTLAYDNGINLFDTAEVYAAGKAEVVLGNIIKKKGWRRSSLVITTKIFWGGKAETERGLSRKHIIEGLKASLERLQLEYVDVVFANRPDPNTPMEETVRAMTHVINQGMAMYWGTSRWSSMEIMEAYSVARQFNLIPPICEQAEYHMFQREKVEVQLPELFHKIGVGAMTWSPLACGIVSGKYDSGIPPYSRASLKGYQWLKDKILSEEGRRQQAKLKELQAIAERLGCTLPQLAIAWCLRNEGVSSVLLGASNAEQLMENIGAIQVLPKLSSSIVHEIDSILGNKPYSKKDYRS
Assay [5] shares this target. Nature of the assay: enhancers of rat Kvbeta2 NADPH turnover – biochemical, NADPH fluorescence, primary screen (AID 623;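 active = NADPH fluorescence slope more negative than the mean of all samples by about 3 SD, 99.7% confidence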;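 note: fluorescence intensity change per second fitted from 20 to 320 s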). The following applies: Recombinant KvBeta, NADPH fluorescence decrease slope, 10 min; at 10 µM; stronger effect = lower value.
Assay [6] has as its target Alpha-2C adrenergic receptor (Homo sapiens) (UniProt P18825). Nature of the assay: compounds altering alpha2C-coupled GIRK flux – cell-based, HEK293 alpha2C/GIRK1/2, thallium flux, primary screen (AID 624;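 active = fluorescence slope after compound addition differing from the mean of all screened samples at 99.7% confidence, in either direction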;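 note: slope of fluorescence ratio to pre-addition baseline per second over 15 to 24 s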). The settings on record: thallium flux BTC fluorescence, at 10 µM, actives lie on both sides.
Assay [7] in a line: blockers of RIG-like receptor reporter activation – cell-based, Sendai virus stimulus, luciferase, 10K MLSCN set, TLR/RLR signaling modifier project, primary screen (AID 602276;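 active = inhibition at or above 50% at 10 µM; inactive = inhibition below 50%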;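 note: firefly luciferase from ISG56 promoter only with Renilla not read in this screen; 0% = Sendai virus plus DMSO and 100% = medium plus DMSO without virus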). The settings on record: HEK293 RL24 IRF3 luciferase reporter, at 10 µM, stronger effect = higher value. In general terms: In a reporter assay the amount or activity of a reporter protein is the signal.
The nature of assay [8]: TLR3 IRF3 reporter activation blockers – cell-based, poly I:C stimulus, luciferase, 10K MLSCN set, primary screen (AID 602277;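 active = inhibition of the reporter signal at or above 50%; inactive = inhibition below 50%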). The following applies: HEK293-TLR3 RL24 IRF3 luciferase reporter, at 10 µM, stronger effect = higher value.

Calls of active or inactive are those of the source.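 Rule for the calls, unless noted: active = visually confirmed hit in the image check and inhibition above 20%; inconclusive = visually confirmed hit but inhibition not above 20%; inactive = no visual hit in the image check.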

Sequence of Alpha-2C adrenergic receptor (Homo sapiens) (P18825 whole entry, looked up): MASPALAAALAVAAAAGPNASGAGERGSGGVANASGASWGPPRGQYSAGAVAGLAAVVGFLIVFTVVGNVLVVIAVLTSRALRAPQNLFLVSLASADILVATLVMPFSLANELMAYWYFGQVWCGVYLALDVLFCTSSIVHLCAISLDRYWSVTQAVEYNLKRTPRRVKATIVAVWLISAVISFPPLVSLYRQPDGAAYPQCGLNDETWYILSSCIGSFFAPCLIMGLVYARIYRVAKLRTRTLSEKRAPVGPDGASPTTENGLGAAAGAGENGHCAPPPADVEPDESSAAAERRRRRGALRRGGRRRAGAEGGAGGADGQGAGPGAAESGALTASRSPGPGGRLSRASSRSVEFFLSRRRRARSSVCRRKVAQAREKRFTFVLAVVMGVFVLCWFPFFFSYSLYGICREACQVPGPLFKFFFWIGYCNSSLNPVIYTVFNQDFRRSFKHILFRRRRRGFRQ

The term inhibition denotes the drop in the measured response relative to a control, in per cent. For the compound `COC(=O)N1CC(c2ccccc2)CC1=O` (stereo not drawn), the cell count in assay [1] was determined as 639. Besides, the inhibition was -0.6% (inactive) in assay [1], -61.9% (inactive) in assay [3], 7.79% (inactive) in assay [7] and 16.7% (inactive) in assay [8]. Moreover, in assay [2], the inhibition of aggregation was -22.4% (inactive). Further, the nuclei count in assay [2] came out at 119%; in assay [3] it was 73%. For the same compound, in assay [4], the fluorescence slope is -0.47 (inactive). In assay [5], the NADPH fluorescence slope was -0.000268 (inactive). The slope in assay [6] is 0.00505 (inactive).
Turning to `O=C(Cn1nnc(-c2ccccc2)n1)Nc1ccccc1N1CCOCC1`, the cell count in assay [1] was found to be 584. The inhibition in assay [1] is 3% (inactive); in assay [3], -16% (inactive); in assay [7] it was 14.7% (inactive); in assay [8], 14.8% (inactive). For the same compound, in assay [2], the inhibition of aggregation was 5.4% (inactive). The nuclei count in assay [2] came to 63.9%; in assay [3] it was 107%. The fluorescence slope in assay [4] is -0.602 (inactive). The NADPH fluorescence slope in assay [5] was 2.3e-05 (inactive). Further, in assay [6], the slope was 0.0042 (inactive).
Turning to `CN(C)/C=C1\N=C(c2ccc3c(c2)OCO3)OC1=O`, the cell count in assay [1] was 462. The inhibition in assay [1] is 15.8% (inactive); in assay [3], 46.5% (inactive); in assay [7], -20.5% (inactive); in assay [8], -55.4% (inactive). The inhibition of aggregation in assay [2] was -17.4% (inactive). Further, the nuclei count in assay [2] is 104%; in assay [3], 108%. Moreover, in assay [4], the fluorescence slope is -0.451 (inactive). Also, the NADPH fluorescence slope in assay [5] is 1.5e-05 (inactive). Moreover, in assay [6], the slope was 0.0038 (inactive).
In the case of `Cn1c(Cl)nc2ccccc21`, the cell count in assay [1] was found to be 467. Also, the inhibition in assay [1] is 3.8% (inactive); in assay [3] it was 45.8% (inactive); in assay [7], 19.3% (inactive); in assay [8], 51% (active). Moreover, the inhibition of aggregation in assay [2] is 12.8% (inactive). For the same compound, the nuclei count in assay [2] stood at 93.2%; in assay [3], 93.3%. For the same compound, the fluorescence slope in assay [4] was -0.514 (inactive). The NADPH fluorescence slope in assay [5] is -5.9e-05 (inactive). Moreover, in assay [6], the slope is 0.00423 (inactive).
As for `CCCCCc1c(C)nc(Nc2nc(C)c3cc(OC)ccc3n2)[nH]c1=O`, the cell count in assay [1] was 411. In addition, the inhibition was 5% (inactive) in assay [1], 9.5% (inactive) in assay [3], 12.6% (inactive) in assay [7] and -6.69% (inactive) in assay [8]. For the same compound, the inhibition of aggregation in assay [2] was 7.6% (inactive). In addition, the nuclei count is 84.7% in assay [2] and 98% in assay [3]. Moreover, in assay [4], the fluorescence slope is -0.598 (inactive). The NADPH fluorescence slope in assay [5] is 1.7e-05 (inactive). Also, the slope in assay [6] is 0.00896 (inactive).
Regarding `COc1ccc(-c2nnc(SCC(=O)Nc3sc4c(c3C#N)CCC4)n2CC2CCCO2)cc1` (stereo not drawn), the cell count in assay [1] was found to be 846. For the same compound, the inhibition in assay [1] is 4.6% (inactive); in assay [3], -171% (inactive); in assay [7], 7.87% (inactive); in assay [8], 15.5% (inactive). Moreover, the inhibition of aggregation in assay [2] was 13.5% (inactive). Moreover, the nuclei count was 103% in assay [2] and 131% in assay [3]. Moreover, the fluorescence slope in assay [4] is -0.591 (inactive). Moreover, the NADPH fluorescence slope in assay [5] was -5.3e-05 (inactive). Besides, the slope in assay [6] is 0.00872 (inactive).
Turning to `CC(C)(C)c1nnc(NC(=O)C2CCN(c3ncccn3)CC2)s1`, the cell count in assay [1] amounted to 547. Also, the inhibition in assay [1] was -9.2% (inactive); in assay [3], -13.7% (inactive); in assay [7], 5.09% (inactive); in assay [8] it was 31.5% (inactive). Besides, the inhibition of aggregation in assay [2] was -2.6% (inactive). Besides, the nuclei count in assay [2] was found to be 106%; in assay [3], 111%. For the same compound, the fluorescence slope in assay [4] was -0.512 (inactive). The NADPH fluorescence slope in assay [5] is -3.5e-05 (inactive). Further, in assay [6], the slope was 0.00755 (inactive).
With `COc1ccc(-n2c(Cc3cccn3C)nnc2SCC(=O)Nc2cccc(OC)c2)cc1`, in assay [1], the cell count was determined as 545. Besides, the inhibition in assay [1] is 0.5% (inactive); in assay [3] it was -28.8% (inactive); in assay [7], -1.72% (inactive); in assay [8] it was 5.53% (inactive). For the same compound, the inhibition of aggregation in assay [2] was 5.4% (inactive). Moreover, the figures for the nuclei count in assay [2] and in assay [3] were 93.7% and 90.2%, respectively. Besides, in assay [4], the fluorescence slope was -0.632 (inactive). For the same compound, the NADPH fluorescence slope in assay [5] is 2.3e-05 (inactive). Further, the slope in assay [6] is 0.00546 (inactive).
On to `O=C(CSc1nnnn1-c1ccccc1Cl)Nc1ccc2c(c1)OCCO2`, for which, in assay [1], the cell count was 660. The inhibition in assay [1] is -3.4% (inactive); in assay [3], -55% (inactive); in assay [7], 15.2% (inactive); in assay [8] it was 30.5% (inactive). In addition, in assay [2], the inhibition of aggregation is 3.2% (inactive). For the same compound, the nuclei count in assay [2] amounted to 107%; in assay [3] it was 118%. In assay [4], the fluorescence slope is -0.548 (inactive). Further, the NADPH fluorescence slope in assay [5] is -5.9e-05 (inactive). Also, the slope in assay [6] is 0.00706 (inactive).
Regarding `O=C(NC1CCN(Cc2ccccc2)CC1)C1CCN(S(=O)(=O)c2cccc3cccnc23)CC1`, the cell count in assay [1] was 526. The inhibition in assay [1] was -11.6% (inactive); in assay [3], -4.4% (inactive); in assay [7] it was -12.5% (inactive); in assay [8], 8.2% (inactive). In addition, the inhibition of aggregation in assay [2] was 7.8% (inactive). Moreover, the nuclei count in assay [2] is 83.4%; in assay [3], 99.2%. Further, the fluorescence slope in assay [4] is -0.561 (inactive). In addition, the NADPH fluorescence slope in assay [5] is 7.4e-08 (inactive). For the same compound, the slope in assay [6] was 0.00666 (inactive).
Regarding `CCCCn1c(SCC(=O)Nc2cc(C)on2)nnc1-c1cccnc1`, the cell count in assay [1] amounted to 414. For the same compound, the inhibition is -3.9% (inactive) in assay [1], -26.4% (inactive) in assay [3], 11.3% (inactive) in assay [7] and 6.93% (inactive) in assay [8]. For the same compound, the inhibition of aggregation in assay [2] is 1.7% (inactive). Further, the values for the nuclei count in assay [2] and in assay [3] were 121% and 123%, respectively. Moreover, the fluorescence slope in assay [4] was -0.00106 (inactive). Further, the NADPH fluorescence slope in assay [5] is -3.1e-05 (inactive). The slope in assay [6] is 0.00399 (inactive).
In the case of `O=c1c2ccccc2c(/C=N/n2cnnc2)c(O)n1-c1ccccc1`, the cell count in assay [1] came out at 408. The inhibition is -1.9% (inactive) in assay [1], -12.2% (inactive) in assay [3], -3.33% (inactive) in assay [7] and 6.58% (inactive) in assay [8]. In assay [2], the inhibition of aggregation is -43% (inactive). Besides, the results for the nuclei count in assay [2] and in assay [3] were 58.6% and 101%, respectively. For the same compound, in assay [4], the fluorescence slope is -0.102 (active). The NADPH fluorescence slope in assay [5] is -7.7e-05 (inactive). The slope in assay [6] was 0.00664 (inactive).
Consider `N#Cc1c(NC(NC(=O)c2ccco2)C(=O)c2ccccc2)sc2c1CCCC2` (stereo not drawn), for which the cell count in assay [1] was 415. Further, the inhibition in assay [1] was -6% (inactive); in assay [3] it was -31.6% (inactive); in assay [7], 5.59% (inactive); in assay [8], 22.2% (inactive). In addition, the inhibition of aggregation in assay [2] was -7.6% (inactive). For the same compound, the nuclei count in assay [2] came out at 118%; in assay [3], 121%. Moreover, the fluorescence slope in assay [4] was -0.369 (inactive). Further, the NADPH fluorescence slope in assay [5] was 9.4e-06 (inactive). In addition, the slope in assay [6] was 0.00297 (inactive).

Source of the values: PubChem BioAssay.
